The source of these data is PubChem BioAssay (Tox21).

In experiment [1] the target is Gonadotropin-releasing hormone receptor (Homo sapiens) (UniProt P30968). The experiment is described as follows: Human gonadotropin-releasing hormone receptor (GnRHR) small molecule agonists, calcium flux assay in GnRHR-HEK293 cells (AID 1920063). Note: nearly all actives have a fitted effect of over 35% in size. A digest of the protocol: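 We seeded human GnRHR-expressing HEK293 cells for 18 hours, loaded them with calcium dye for an hour at 37 C, added test compounds, and recorded fluorescence intensity kinetically for three minutes.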

In experiment [2] the target is KiSS-1 receptor (Homo sapiens) (UniProt Q969F8). The experiment is described as follows: Human kisspeptin (KISS1R) small molecule agonists, calcium flux assay in KISS1R-HEK293 cells (AID 1920064; active = well fitted activation curve with a large enough effect in the repeat runs). A digest of the protocol:
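Kinetic calcium assay, 1 s sampling over 3 min at Ex/Em 480/540, in HEK293 cells engineered with human KISS1R; compounds delivered in DMSO after 1 h dye loading.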

The nature of experiment [3]: G protein-coupled receptor (GPCR) small molecule agonists, calcium flux assay: HEK293 wild type cell line counter screen (AID 1920065). A digest of the protocol: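 Calcium-sensitive dye, loaded 1 h at 37 C into cells cultured 18 h, reports compound-evoked calcium release as fluorescence (Ex/Em 480/540), measured over 3 min. Agonist mode; 15-point titrations, triplicate.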

Experiment [4] can be described thus: p53 small molecule agonists, cell-based qHTS assay with rat liver microsomes (AID 1963578). The method, boiled down:
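Quantitative HTS of the Tox21 10K library: p53RE-bla cells, rat liver microsomes plus NADPH at 0.5 mg/mL final each, 16 h at 37 C, beta-lactamase fluorescence detection.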

Experiment [5] in a line: p53 small molecule agonists, cell-based qHTS assay with human liver microsomes: qHTS cell viability counter screen (AID 1963579). Note: nearly all actives have a fitted effect of over 45% in size. A digest of the protocol:
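Viability of p53RE-bla cells is measured as CellTiter-Glo luminescence following a 16 h, 37 C incubation with compound, liver microsomes from human donors and NADPH.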

Experiment [6] can be described thus: p53 small molecule agonists, cell-based qHTS assay with rat liver microsomes: qHTS cell viability counter screen (AID 1963580). Note: nearly all actives have a fitted effect of over 45% in size. A digest of the protocol: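 Intracellular ATP, by CellTiter-Glo luminescence, defines viability. HCT-116 p53RE-bla cells, 4,000 per well, were compound-treated in the presence of rat liver microsomes and NADPH for 16 h at 37 C.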
Experiment [7] in a line: p53 small molecule agonists, cell-based qHTS assay (AID 1963582; active = well fitted activation curve with a large enough effect in the signal ratio in the repeat runs, not every such curve was filed as active; the % refers to the signal ratio; note: potency is the fitted concentration of half-maximal effect). The method, boiled down:
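In this cell-based concentration-response screen, a p53 response element drives beta-lactamase; cells received DMSO-borne compounds after 5 h culture and were incubated a further 16 h before FRET substrate development.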

Experiment [8] is described as follows: cAMP Responsive Elements (CRE) small molecule agonists, cell-based qHTS assay (AID 1963590). A digest of the protocol:
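A CRE-responsive beta-lactamase reporter in HEK 293T cells was used. Treatment ran 3 h at 37 C; detection used LiveBLAzer B/G FRET substrate for 2 h at room temperature.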

The target of experiment [9] is Beta-2 adrenergic receptor (Homo sapiens) (UniProt P07550). Nature of the experiment: Adrenergic beta2 receptor (ADRB2) small molecule agonists, cell-based qHTS assay (AID 1963593).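 Note: CHO cells stably overexpressing human ADRB2.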 The method, boiled down:
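CHO cells stably over-expressing ADRB2 were plated overnight at 37C, then dosed with compounds plus a stimulation mix containing 100uM IBMX and 25uM Ro-20-1724 for 0.5hr at room temperature. cAMP was measured by HTRF competition, 1hr.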

Experiment [10] deals with D(2) dopamine receptor (Homo sapiens) (UniProt P14416). Nature of the experiment: Dopamine D2 receptor (DRD2) small molecule antagonists, cell-based qHTS assay (AID 1963595; active = well fitted inhibition curve with a large enough effect in the signal ratio in the repeat runs, with a control signal flat; the % refers to the signal ratio). A digest of the protocol: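 Human DRD2 antagonist qHTS measuring cAMP by HTRF. The cells are exposed to compound for 10 min, then to NKH477 (200 nM) and quinpirole (12 nM) for 30 min at RT, with Ro20-1724 (0.1 mM) present throughout.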

Experiment [11] is described as follows: p53 small molecule agonists, cell-based qHTS assay with human liver microsomes (AID 1963577).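 Note: p53 response element beta-lactamase reporter cells with liver microsomes plus NADPH.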 The method, boiled down:
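HLM-supplemented p53RE-bla reporter assay: 16 h compound exposure at 37 C, microsomes and NADPH each 0.5 mg/mL final, read by fluorescence intensity.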

Experiment [12] in a line: p53 small molecule agonists, cell-based qHTS assay: qHTS cell viability counter screen (AID 1963581). Note: nearly all actives have a fitted effect of over 45% in size. A digest of the protocol: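 Following 5 h attachment, HCT-116 p53RE-bla cells took up compound for 16 h at 37 C; the reporter was read with B/G FRET substrate (2 h RT), and viability then via CellTiter-Glo ATP luminescence.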
Experiment [13] deals with 5-hydroxytryptamine receptor 2A (Homo sapiens) (UniProt P28223). The experiment is described as follows: 5-hydroxytryptamine receptor 2A (HTR2A) small molecule agonists, cell-based qHTS assay (AID 1963587). Note: nearly all actives have a fitted effect of over 30% in size. A digest of the protocol: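 Kinetic calcium-flux fluorescence (2 min, 1 sec intervals) after compound addition in agonist mode. HTR2A-CHO cells were cultured 18 h, then dye-loaded 1 h at 37 C.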

Experiment [14] deals with Muscarinic acetylcholine receptor M1 (Homo sapiens) (UniProt P11229). Nature of the experiment: Cholinergic receptor muscarinic 1 (CHRM1) small molecule antagonists, cell-based qHTS assay (AID 1963588). Note: nearly all actives have a fitted effect of over 40% in size. The method, boiled down:
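CHRM1-CHO calcium-flux assay, antagonist mode. Cells were seeded 18 h, dye-loaded 1 h at 37 C and given compound for 5 min at RT, then acetylcholine was added at 50nM. FDSS fluorescence was read 3 min; 15 concentrations, three runs.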

Experiment [15] shares this target. Nature of the experiment: Cholinergic receptor muscarinic 1 (CHRM1) small molecule agonists, cell-based qHTS assay (AID 1963589). Note: nearly all actives have a fitted effect of over 35% in size. The method, boiled down:
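Measures agonist-induced intracellular calcium rise. Stable human CHRM1 CHO line, 1 h dye load at 37 C, compounds from DMSO, kinetic fluorescence read.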

Experiment [16] can be described thus: cAMP Responsive Elements (CRE) small molecule antagonists, cell-based qHTS assay (AID 1963591; active = well fitted inhibition curve with a large enough effect in the signal ratio in the repeat runs, not every such curve was filed as active; the % refers to the signal ratio). A digest of the protocol:
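HEK293T cells carrying a CRE-driven beta-lactamase reporter receive compound and NKH477 (0.25 uM final) for 3 h. Fluorescence from LiveBLAzer B/G FRET substrate is read after 2 h at room temperature.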

The target in experiment [17] is Beta-2 adrenergic receptor (Homo sapiens) (UniProt P07550). The experiment is described as follows: Adrenergic beta2 receptor (ADRB2) small molecule antagonists, cell-based qHTS assay (AID 1963592). Note: series mostly up to about 92 µM; nearly all actives have a fitted effect of over 50% in size. The method, boiled down:
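Cells (CHO, stable ADRB2 overexpression) incubated 18-20hr at 37C; compounds added from DMSO; agonist mix (1nM isoproterenol, 100uM IBMX, 25uM Ro-20-1724) added; 0.5hr RT; d2-cAMP and anti-cAMP-cryptate added; 1hr RT; 665/615 nm read.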

For experiment [18], the target named is D(2) dopamine receptor (Homo sapiens) (UniProt P14416). The experiment is described as follows: Dopamine D2 receptor (DRD2) small molecule agonists, cell-based qHTS assay (AID 1963594). Note: nearly all actives have a fitted effect of over 35% in size. A digest of the protocol: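 cAMP accumulation in DRD2-HEK293 cells measured by HTRF after 1 h detection; compounds added 10 min before NKH477 (200nM […]) forskolin-analogue stimulation, 30 min at room temperature, with Ro20-1724 present at 0.1 mM final.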

The target of experiment [19] is 5-hydroxytryptamine receptor 2A (Homo sapiens) (UniProt P28223). Nature of the experiment: 5-hydroxytryptamine receptor 2A (HTR2A) small molecule antagonists, cell-based qHTS assay (AID 1963586). Note: nearly all actives have a fitted effect of over 45% in size. Note: potency is the fitted concentration of half-maximal effect. The method, boiled down: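 Antagonist-mode intracellular calcium assay: DOI (4 nM) added after 5 min compound pre-incubation at room temperature to dye-loaded HTR2A-CHO cells. Fluorescence followed for 3 min, sampled every second.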

Records with an inconclusive call do not appear. Calls of active or inactive are those of the source. Unless noted, calls come from the whole dose curve.

Sequence of Muscarinic acetylcholine receptor M1 (Homo sapiens) (P11229 whole entry, looked up): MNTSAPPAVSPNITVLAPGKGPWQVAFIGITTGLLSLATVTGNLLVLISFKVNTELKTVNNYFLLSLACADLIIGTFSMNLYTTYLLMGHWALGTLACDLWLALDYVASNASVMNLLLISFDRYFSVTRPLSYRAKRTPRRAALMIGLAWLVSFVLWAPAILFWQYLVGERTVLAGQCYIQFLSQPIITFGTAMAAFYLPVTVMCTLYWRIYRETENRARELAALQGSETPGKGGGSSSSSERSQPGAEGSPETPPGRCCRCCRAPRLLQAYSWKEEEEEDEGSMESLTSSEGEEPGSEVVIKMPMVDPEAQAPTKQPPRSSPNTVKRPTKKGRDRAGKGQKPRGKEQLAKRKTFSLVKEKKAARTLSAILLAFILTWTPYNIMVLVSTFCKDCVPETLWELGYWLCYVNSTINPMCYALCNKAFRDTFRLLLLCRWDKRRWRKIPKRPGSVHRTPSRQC
Sequence of D(2) dopamine receptor (Homo sapiens) (P14416 whole entry, looked up): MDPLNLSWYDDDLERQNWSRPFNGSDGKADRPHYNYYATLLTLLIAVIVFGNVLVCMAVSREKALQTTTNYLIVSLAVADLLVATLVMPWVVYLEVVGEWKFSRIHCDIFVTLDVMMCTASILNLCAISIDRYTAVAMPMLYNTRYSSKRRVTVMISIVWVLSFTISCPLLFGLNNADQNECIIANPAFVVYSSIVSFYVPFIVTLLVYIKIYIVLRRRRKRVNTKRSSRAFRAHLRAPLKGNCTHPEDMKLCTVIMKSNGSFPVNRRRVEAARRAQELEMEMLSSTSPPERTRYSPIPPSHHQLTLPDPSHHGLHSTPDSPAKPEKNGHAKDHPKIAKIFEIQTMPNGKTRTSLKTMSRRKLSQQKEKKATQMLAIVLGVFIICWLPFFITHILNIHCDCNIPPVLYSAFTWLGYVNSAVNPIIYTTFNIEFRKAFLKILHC
Sequence of Gonadotropin-releasing hormone receptor (Homo sapiens) (P30968 whole entry, looked up): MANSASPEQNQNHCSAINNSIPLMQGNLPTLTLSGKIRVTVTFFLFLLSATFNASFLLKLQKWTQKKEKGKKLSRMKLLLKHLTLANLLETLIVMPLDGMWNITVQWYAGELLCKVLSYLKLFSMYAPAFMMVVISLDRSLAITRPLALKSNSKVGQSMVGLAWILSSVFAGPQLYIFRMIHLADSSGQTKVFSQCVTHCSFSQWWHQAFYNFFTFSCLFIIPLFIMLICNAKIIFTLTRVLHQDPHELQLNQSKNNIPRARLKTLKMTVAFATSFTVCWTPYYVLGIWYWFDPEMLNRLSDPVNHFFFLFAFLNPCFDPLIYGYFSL
Sequence of Beta-2 adrenergic receptor (Homo sapiens) (P07550 whole entry, looked up): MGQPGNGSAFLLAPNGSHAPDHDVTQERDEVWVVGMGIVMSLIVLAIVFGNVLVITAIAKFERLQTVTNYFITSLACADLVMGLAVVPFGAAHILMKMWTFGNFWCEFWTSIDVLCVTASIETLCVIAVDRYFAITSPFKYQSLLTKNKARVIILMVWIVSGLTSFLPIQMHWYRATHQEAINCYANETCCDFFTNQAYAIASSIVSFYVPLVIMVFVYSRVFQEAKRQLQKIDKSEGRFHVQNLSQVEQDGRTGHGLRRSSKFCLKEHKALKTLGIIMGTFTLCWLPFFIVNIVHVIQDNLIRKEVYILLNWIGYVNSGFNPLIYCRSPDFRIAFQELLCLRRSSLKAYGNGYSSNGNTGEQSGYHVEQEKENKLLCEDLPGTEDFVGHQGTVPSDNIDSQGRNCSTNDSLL
Sequence of 5-hydroxytryptamine receptor 2A (Homo sapiens) (P28223 whole entry, looked up): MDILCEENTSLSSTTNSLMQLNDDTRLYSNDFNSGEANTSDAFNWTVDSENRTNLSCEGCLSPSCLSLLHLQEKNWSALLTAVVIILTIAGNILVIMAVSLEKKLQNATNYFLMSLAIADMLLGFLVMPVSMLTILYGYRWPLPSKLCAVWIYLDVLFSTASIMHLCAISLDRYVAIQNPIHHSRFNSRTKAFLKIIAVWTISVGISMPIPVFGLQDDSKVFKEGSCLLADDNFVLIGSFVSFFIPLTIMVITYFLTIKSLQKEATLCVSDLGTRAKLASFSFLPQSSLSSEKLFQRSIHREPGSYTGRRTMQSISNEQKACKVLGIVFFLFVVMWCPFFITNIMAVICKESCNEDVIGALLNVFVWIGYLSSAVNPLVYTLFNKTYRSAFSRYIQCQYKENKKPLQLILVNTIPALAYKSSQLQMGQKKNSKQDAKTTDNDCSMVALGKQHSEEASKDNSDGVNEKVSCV
Sequence of KiSS-1 receptor (Homo sapiens) (Q969F8 whole entry, looked up): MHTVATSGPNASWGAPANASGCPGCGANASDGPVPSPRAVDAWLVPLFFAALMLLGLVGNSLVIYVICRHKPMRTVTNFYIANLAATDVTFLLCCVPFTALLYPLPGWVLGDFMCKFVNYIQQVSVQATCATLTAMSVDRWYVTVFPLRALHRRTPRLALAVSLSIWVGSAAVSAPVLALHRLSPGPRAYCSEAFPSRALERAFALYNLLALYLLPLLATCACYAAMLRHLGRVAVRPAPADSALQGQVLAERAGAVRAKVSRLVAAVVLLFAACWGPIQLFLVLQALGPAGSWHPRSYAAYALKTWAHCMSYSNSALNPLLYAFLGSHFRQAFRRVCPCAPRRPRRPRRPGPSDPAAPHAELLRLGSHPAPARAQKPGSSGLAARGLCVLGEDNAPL

`COc1cc([C@@H]2c3cc4c(cc3[C@@H](O[C@@H]3O[C@@H]5CO[C@@H](C)O[C@H]5[C@H](O)[C@H]3O)[C@H]3COC(=O)[C@H]23)OCO4)cc(OC)c1O`: the Potency entry in experiment [1], in [2], in experiment [3], in experiment [4], in experiment [5] and in experiment [6] was “inactive” in each case. In addition, the Potency entry in experiment [8], in experiment [9] and in experiment [10] was “inactive” each time. Also, in experiment [7], the Potency was 1.14 µM (active).

Turning to `CC(C)(C)c1ccc(OC(=O)c2ccccc2O)cc1`, the Potency entry in experiment [1], in experiment [2], in experiment [3], in experiment [11], in [5] and in experiment [6] was “inactive” throughout. In addition, the Potency entry in [12], in [7], in [13], in experiment [14], in experiment [15] and in experiment [16] was “inactive” throughout. The Potency result in experiment [17], in experiment [18] and in [10] was “inactive” in each case.

Consider `Nc1ccc(-c2ccc(F)cc2)cc1`, for which the Potency entry in experiment [1], in [2], in experiment [3], in experiment [11], in [5] and in [6] was “inactive” in each case. Further, the Potency result in experiment [12], in [7], in experiment [13], in experiment [14], in experiment [15] and in experiment [8] was “inactive” in each case. Further, the Potency result in experiment [17], in experiment [18] and in experiment [10] was “inactive” in each case.

In the case of `CCCCCCCCC(=O)OCC(C)OC(=O)CCCCCCCC` (stereo unspecified), the Potency entry in experiment [1], in [2], in experiment [3], in experiment [5], in [6] and in experiment [12] was “inactive” throughout. In addition, the Potency entry in experiment [19], in experiment [13], in [14], in [15], in [8] and in experiment [17] was “inactive” throughout. Moreover, the Potency result in [18] and in experiment [10] was “inactive” each time.

`CN(C/C=C/C#CC(C)(C)C)Cc1cccc2ccccc12`: the Potency entry in experiment [1], in experiment [2], in [3], in experiment [11], in experiment [5] and in experiment [6] was “inactive” in each case. The Potency entry in [12], in experiment [17], in [9] and in [18] was “inactive” in each case.

For the compound `CN1[C@@H]2CC(OC(=O)[C@H](CO)c3ccccc3)C[C@H]1[C@@H]1O[C@@H]12` (stereo partly specified), the Potency entry in experiment [1], in experiment [2], in experiment [3], in experiment [12], in experiment [7] and in experiment [19] was “inactive” in each case. Further, the Potency result in experiment [13], in [14], in experiment [15], in experiment [8], in [16] and in [17] was “inactive” throughout. Moreover, the Potency result in experiment [9], in experiment [18] and in experiment [10] was “inactive” throughout.

For `CCN(C)C(=O)Oc1cccc([C@H](C)N(C)C)c1`, the Potency entry in experiment [1], in experiment [2], in experiment [3], in [5], in experiment [6] and in experiment [12] was “inactive” in each case. Besides, the Potency entry in [7], in experiment [19], in [14], in experiment [15], in [8] and in [16] was “inactive” in each case. Moreover, the Potency result in experiment [18] and in experiment [10] was “inactive” each time.

For `O=C(OCC(O)CO)c1ccccc1Nc1ccnc2cc(Cl)ccc12` (stereo unspecified), the Potency result in [1], in [2], in experiment [3], in experiment [5], in experiment [6] and in experiment [12] was “inactive” in each case. The Potency result in experiment [19], in [13], in experiment [15], in experiment [17], in [9] and in experiment [18] was “inactive” each time. Besides, in [10], the Potency result was “inactive”.

In the case of `Clc1cccc(-c2cc(Cl)cc(Cl)c2)c1`, the Potency result in experiment [1], in [2], in experiment [3], in experiment [5], in [6] and in experiment [19] was “inactive” each time. In addition, the Potency result in experiment [13], in [14], in experiment [15], in experiment [17], in experiment [9] and in experiment [18] was “inactive” throughout. Also, in experiment [10], the Potency entry was “inactive”.

Turning to `CN1CCC(N(Cc2cccs2)c2ccccc2)CC1`, the Potency result in experiment [1], in experiment [2], in [3], in [5], in experiment [13] and in [14] was “inactive” each time. Besides, the Potency entry in experiment [15], in [8], in [16] and in experiment [17] was “inactive” each time. In addition, in experiment [19], the Potency is 0.365 µM (active).

Regarding `Cc1ccc(Cl)c(N)c1Cl`, the Potency entry in experiment [1], in experiment [2], in [3], in experiment [11], in [6] and in [12] was “inactive” throughout. In addition, the Potency result in experiment [7], in experiment [19], in [13], in experiment [14], in experiment [15] and in experiment [8] was “inactive” throughout. The Potency result in experiment [16], in experiment [17], in experiment [9], in experiment [18] and in experiment [10] was “inactive” throughout.

On to `c1cnc(N2CCN(Cc3ccc4c(c3)OCO4)CC2)nc1`, for which the Potency entry in experiment [1], in [2], in experiment [3], in experiment [4], in experiment [6] and in experiment [12] was “inactive” in each case. Also, the Potency result in experiment [7], in [19], in experiment [13], in experiment [14], in [8] and in experiment [16] was “inactive” each time. For the same compound, the Potency result in [17] and in [10] was “inactive” in each case.
